TRPV1 ag = human TRPV1 agonism; TRPV1-expressing cells, Fluo-8 calcium influx, agonist mode; 320,000 tested, 0.19% active; activation, % at 8.33 µM; in the data active = activation above about 80%; inconclusive = between about 30% and that limit; note: 0% is about no effect
Target sequence (Q8NER1 whole entry, looked up): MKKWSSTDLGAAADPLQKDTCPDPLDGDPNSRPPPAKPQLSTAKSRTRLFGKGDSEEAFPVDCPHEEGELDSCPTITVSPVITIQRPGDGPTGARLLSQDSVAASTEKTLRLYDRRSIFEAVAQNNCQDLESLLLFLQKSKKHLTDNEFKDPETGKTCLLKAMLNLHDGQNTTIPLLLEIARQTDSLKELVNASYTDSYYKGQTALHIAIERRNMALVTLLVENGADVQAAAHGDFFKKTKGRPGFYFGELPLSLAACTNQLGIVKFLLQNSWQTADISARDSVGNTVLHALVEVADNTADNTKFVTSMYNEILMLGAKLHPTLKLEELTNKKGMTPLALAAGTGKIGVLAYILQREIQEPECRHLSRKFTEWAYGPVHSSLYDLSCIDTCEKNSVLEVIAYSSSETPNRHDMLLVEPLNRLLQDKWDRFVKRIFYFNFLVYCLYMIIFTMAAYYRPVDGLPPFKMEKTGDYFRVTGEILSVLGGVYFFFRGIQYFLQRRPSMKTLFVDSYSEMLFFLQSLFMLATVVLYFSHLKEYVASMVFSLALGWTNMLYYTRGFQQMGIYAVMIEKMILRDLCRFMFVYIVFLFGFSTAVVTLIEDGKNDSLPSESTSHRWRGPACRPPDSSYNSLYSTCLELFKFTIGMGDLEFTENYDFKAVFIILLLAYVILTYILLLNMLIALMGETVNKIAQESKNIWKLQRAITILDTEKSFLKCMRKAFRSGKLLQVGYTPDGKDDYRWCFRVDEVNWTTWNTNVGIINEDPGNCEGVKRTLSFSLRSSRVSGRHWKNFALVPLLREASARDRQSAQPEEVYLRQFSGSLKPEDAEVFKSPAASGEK
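TRPV1-expressing cells were cultured overnight at 35.5C and loaded with Fluo-8 calcium dye for 40 to 90 min at room temperature. After a 10 s baseline, compound was added and calcium influx was read kinetically for 3 min (ex 480/em 520 nm).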
TRPV1 PAM = potentiators of human vanilloid receptor 1 (TRPV1); TRPV1-expressing cells, Fluo-8 calcium influx, capsaicin EC20 potentiation; potentiation, % at 8.33 µM; 320,000 tested, 0.02% active; AID 540277; in the data active = potentiation above about 80%; inconclusive = between about 30% and that limit; note: 0% is about no effect
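Fluo-8 calcium influx in TRPV1-expressing cells, kinetic read (ex 480/em 520 nm). Compound added and read 3 min for agonist activity, followed by capsaicin at EC20 final and 2 min further read for enhancement.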
ELG1 DNA repair = inhibitors of ELG1-dependent DNA repair in HEK293T cells. HEK293T ELG1-luciferase reporter, luminescence, 16 h; DNA damage induced by 5-fluorouridine. Potency, µM (top dose mostly 46.1 µM), inactives show top-dose activity change, negative = inhibition, actives largely listed as inhibitors. 330,000 tested, 2.3% active; note: potency is the fitted concentration of half-maximal effect; % is set by controls: 0 for no effect and ±100 for the full control effect; nearly all actives have a fitted effect of over 55% in size
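Overnight (16 hr) co-exposure of 2,000 cells/well to 5-fluorouridine and compound at 37 °C preceded detection. Luciferase was quantified via ONE-Glo luminescence; loss of signal denotes inhibition.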
Giardia kill = Giardia lamblia killing. 340,000 tested, 0.15% active. Giardia lamblia trophozoite viability. AID 540267. activity change, % at 7.66 µM, hits read low; in the data active = activity change below about -80%; inconclusive = between about -30% and that limit;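 note: parasites exposed to compound for two days anaerobically before the ATP read; % is set by controls: 0 for no effect and ±100 for the full control effect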
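Media and compound were dispensed first, then trophozoites at 100 cells/well; plates sat 48 hrs at 37 deg C without oxygen before ATP luminescence reagent was added and read after 15-30 min at room temperature.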
FUS yeast rescue = suppressors of FUS proteinopathy in yeast; S. cerevisiae FUS-expressing, growth rescue, OD600, 24 h; 390,000 tested, 0.24% active; Potency, µM (titrated, usually from 76.6 µM), actives largely listed as activators;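 note: potency is the fitted concentration of half-maximal effect; plate controls were DMSO vehicle for no effect and reference control for full effect; nearly all actives have a fitted effect of over 55% in size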
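Yeast FUS proteinopathy model; galactose-induced FUS (2%), starting OD 0.005. Cpds in dilution series, 24hr, 30C, 99% humidity. Abs 600 nm growth. Pos ctrl CP55940 (top 92uM final); neg ctrl DMSO.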
* = called active by the depositor; i = inactive; ? = inconclusive; · = not tested or not shown. Hits are enriched below; roughly 2.3% of the tested compounds scored in any of these assays. Unless noted, calls come from the whole dose curve; as a rule, active = well fitted curve in the direction sought with a large enough effect; inconclusive = small, poorly fitted or top-dose-only effect, or another doubt; inactive = no such curve, though single readings can be large; an effect the other way counts as inactive or inconclusive.

SMILES | TRPV1 ag | TRPV1 PAM | ELG1 DNA repair | Giardia kill | FUS yeast rescue
COc1ccc(CN(C(=O)Cc2c[nH]c3ccccc23)C(C(=O)NC2CCCCC2)c2ccc(C)o2)cc1 (stereo not drawn) | 2.2 | 15.8 | 20.6µM* | 7.7 | i
CC(=O)c1ccc(Nc2nc(C)nc3c2oc2ccccc23)cc1 | ? | 7.0 | -3.9% | · | ·
O=C(c1ccco1)N1CCN(C(=O)c2cnn3c2NC(c2cccs2)CC3C(F)(F)F)CC1 (stereo not drawn) | 1.4 | 4.2 | ? | -12.8 | i
CCCCN(C(=O)CSc1nn(-c2ccc(F)cc2)c(=S)s1)c1c(N)n(CCCC)c(=O)[nH]c1=O | 0.7 | 6.8 | -19.3% | -11.0 | 7.08µM*
Cc1ccc(NC(=O)CN2CCOCC2)c(Br)c1 | 11.5 | -17.2 | ? | 2.7 | i
CC(=O)n1cc([C@@H]2C=C(C(=O)N3CCN(Cc4ccccc4)CC3)O[C@H](OCc3ccc(CO)cc3)C2)c2ccccc21 | 2.7 | 5.3 | 9.2µM* | 14.9 | i
Cc1ccccc1CS(=O)(=O)Cc1ccc(C(=O)Nc2cccc(Cl)c2F)o1 | · | · | · | · | i
O=C(C1CCCN(S(=O)(=O)c2cccc3nonc23)C1)N1CCN(c2ccccc2Cl)CC1 (stereo not drawn) | 7.9 | -10.0 | 23.1µM* | 0.2 | i
CC[C@@H](CCCc1ccc(OC)cc1)CCC(=O)N(c1ccccc1)c1ccccc1 | · | · | · | · | i
COc1ccc(-n2c(-c3ccc(Br)cc3)c[n+]3c2CCCCC3)cc1 | -2.1 | 0.6 | 5.17µM* | -5.5 | i
O=C(CSc1nc2c(sc3ccccc32)c(=O)n1CCCC(=O)NC1CCCC1)Nc1ccc(F)cc1 | · | · | · | · | i
CCN(CC)S(=O)(=O)c1ccc(Cl)c(NC(=O)COC(=O)c2ccc(O)cc2)c1 | 15.2 | -4.2 | ? | 13.7 | i
Clc1cccc(N2CCN(CCNc3nc4ccccc4n4cnnc34)CC2)c1 | -1.4 | 5.9 | 20.6µM* | 8.1 | i
Cc1ccc(-c2cn(-c3ccc(SC(F)F)cc3)c3[n+]2CCC3)cc1 | -3.8 | 9.6 | ? | 3.0 | ·
O=C(COc1cccc(C(F)(F)F)c1)N1CCN(c2ccc(O)cc2)CC1 | ? | -7.6 | 16.4µM* | -7.9 | ?
CCOc1ccccc1CNC(=O)Cn1c(-c2ccccc2)cc(C(C)=O)c1C | · | · | · | · | i
CCOC(=O)c1ccc(NC(=O)CC2C(=O)N(c3ccccc3)C(=O)N2Cc2ccc(C)cc2)cc1 (stereo not drawn) | · | · | · | · | i
COc1ccc(NC(=O)c2cccc(S(=O)(=O)N3CCCCCC3)c2)cc1 | ? | 6.4 | 20.6µM* | 5.2 | i
CCOC(=O)c1c(NC(=O)c2ccoc2C)sc(C(=O)N(C)C)c1C | 4.2 | 6.4 | 7.31µM* | -13.6 | i
COc1cccc(CNC(=O)CN2C(=O)CCn3nc(-c4cn(C)c5ccccc45)cc32)c1OC | · | · | · | · | i
CC(C)Oc1ccc(CNC(=O)c2cc3cccc4c3n2CC(C)S4)cc1 (stereo not drawn) | · | · | · | · | i
O=C(Nc1ccc2[nH]c3c(c2c1)CCCC3)c1ccco1 | -9.0 | -21.2 | 4.47µM* | -6.5 | ?
O=C(Nc1cccnc1)c1ccc2nc(-c3ccccc3)c(-c3ccccc3)nc2c1 | 29.6 | 8.3 | 23.1µM* | 3.2 | ?
O=C(Nc1ccc(F)cc1)c1ccc2snnc2c1 | 81.8* | -17.6 | ? | -9.0 | i
CCOC(=O)CSc1nc2c(c(=O)[nH]c(=O)n2C)n1CCc1ccccc1 | -2.6 | 1.7 | -2.1% | -2.6 | i
O=C(/C=C/c1ccc(OCCCF)cc1)Nc1ccnc(-c2ccncc2)n1 | ? | -0.3 | ? | 18.8 | i
O=C(Nc1cccc(Cl)c1)c1cc(S(=O)(=O)N2CCOCC2)cs1 | ? | -5.6 | -3.4% | 17.5 | ·
CCCCC(=O)N(C)c1c(CC)nc2c(OCC(=O)c3ccc(F)cc3)cccn12 | · | · | · | · | i
COc1ccc2c(CNCCc3cccs3)c(C(=O)O)n(Cc3ccccc3C)c2c1 | · | · | · | · | i
COc1cc(C(=O)/C=C/c2cccnc2)c([N+](=O)[O-])cc1OC | -0.9 | -4.3 | ? | -90.0* | i
